Source: PubChem BioAssay
Hits are enriched below; roughly 12% of the tested compounds scored in any of these assays.
JMJD2A Tudor inh = inhibitors of human JMJD2A Tudor domain; O75164; AlphaScreen JMJD2A-Tudor / H3K4me3 peptide binding; AID 504339; Potency, µM (titrated, usually from 114 µM), usual class: inhibitors; 390,000 tested, 4.4% active; further: nearly all actives have a fitted effect of over 50% in size
HP1b binding inh = HP1-beta chromodomain-methylated histone interaction inhibition | P83916 | AlphaScreen HP1-beta / biotin-H3K9me3 peptide binding | Potency, µM (top dose mostly 114 µM), most hits filed as inhibitors | 390,000 tested, 0.56% active | AID 540317; further: nearly all actives have a fitted effect of over 70% in size
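Compound inhibition of the preformed complex between 50 nM HP1-beta and 50 nM biotinylated H3K9me3 peptide was read by AlphaScreen. Buffer was PBS pH 7.4 with 0.01% Tween-20. Incubations ran 30 min at room temperature, with 10 ug/mL donor/acceptor beads.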
G9a block = inhibitors of human histone lysine methyltransferase G9a | G9a H3K9 monomethylation, AlphaScreen, 2 h | Potency, µM (doses to about 102 µM), actives largely listed as inhibitors | Q96KQ7 | 350,000 tested, 8.8% active | AID 504332; further: nearly all actives have a fitted effect of over 75% in size
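Readings reflect AlphaScreen signal from monomethyl-H3K9 antibody detection. HMT at 20 nM; substrate b-H3K9 500 nM; cofactor SAM 20 uM; 2 h RT reaction; compounds tested as titrations in qHTS with 15 min preincubation.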
Sfp inh = blocks B. subtilis Sfp PPTase activity; AID 1490; Potency, µM, actives largely listed as inhibitors; Q9F4F7; 310,000 tested, 3.5% active; Biochemical Sfp PPTase activity, qHTS;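 further: the enzyme is Sfp with the accession as filed and its product quenches rhodamine fluorescence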
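Sfp 15 nM + cpd, 15 min RT; start w/ rhodamine-CoA 5 uM, BHQ-2-YbbR 12.5 uM (final); 50 mM Hepes pH 7.6, 10 mM MgCl2, 0.01% NP-40, 0.01% BSA; read 525/598 nm at 0 and 30 min.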
BAZ2B inh = BAZ2B (human) inhibition | AlphaScreen BAZ2B-H3K14Ac peptide displacement | Potency, µM (top dose mostly 114 µM), usual class: inhibitors | 360,000 tested, 4.4% active; further: nearly all actives have a fitted effect of over 60% in size
Target sequence (Q9UIF8 whole entry, looked up): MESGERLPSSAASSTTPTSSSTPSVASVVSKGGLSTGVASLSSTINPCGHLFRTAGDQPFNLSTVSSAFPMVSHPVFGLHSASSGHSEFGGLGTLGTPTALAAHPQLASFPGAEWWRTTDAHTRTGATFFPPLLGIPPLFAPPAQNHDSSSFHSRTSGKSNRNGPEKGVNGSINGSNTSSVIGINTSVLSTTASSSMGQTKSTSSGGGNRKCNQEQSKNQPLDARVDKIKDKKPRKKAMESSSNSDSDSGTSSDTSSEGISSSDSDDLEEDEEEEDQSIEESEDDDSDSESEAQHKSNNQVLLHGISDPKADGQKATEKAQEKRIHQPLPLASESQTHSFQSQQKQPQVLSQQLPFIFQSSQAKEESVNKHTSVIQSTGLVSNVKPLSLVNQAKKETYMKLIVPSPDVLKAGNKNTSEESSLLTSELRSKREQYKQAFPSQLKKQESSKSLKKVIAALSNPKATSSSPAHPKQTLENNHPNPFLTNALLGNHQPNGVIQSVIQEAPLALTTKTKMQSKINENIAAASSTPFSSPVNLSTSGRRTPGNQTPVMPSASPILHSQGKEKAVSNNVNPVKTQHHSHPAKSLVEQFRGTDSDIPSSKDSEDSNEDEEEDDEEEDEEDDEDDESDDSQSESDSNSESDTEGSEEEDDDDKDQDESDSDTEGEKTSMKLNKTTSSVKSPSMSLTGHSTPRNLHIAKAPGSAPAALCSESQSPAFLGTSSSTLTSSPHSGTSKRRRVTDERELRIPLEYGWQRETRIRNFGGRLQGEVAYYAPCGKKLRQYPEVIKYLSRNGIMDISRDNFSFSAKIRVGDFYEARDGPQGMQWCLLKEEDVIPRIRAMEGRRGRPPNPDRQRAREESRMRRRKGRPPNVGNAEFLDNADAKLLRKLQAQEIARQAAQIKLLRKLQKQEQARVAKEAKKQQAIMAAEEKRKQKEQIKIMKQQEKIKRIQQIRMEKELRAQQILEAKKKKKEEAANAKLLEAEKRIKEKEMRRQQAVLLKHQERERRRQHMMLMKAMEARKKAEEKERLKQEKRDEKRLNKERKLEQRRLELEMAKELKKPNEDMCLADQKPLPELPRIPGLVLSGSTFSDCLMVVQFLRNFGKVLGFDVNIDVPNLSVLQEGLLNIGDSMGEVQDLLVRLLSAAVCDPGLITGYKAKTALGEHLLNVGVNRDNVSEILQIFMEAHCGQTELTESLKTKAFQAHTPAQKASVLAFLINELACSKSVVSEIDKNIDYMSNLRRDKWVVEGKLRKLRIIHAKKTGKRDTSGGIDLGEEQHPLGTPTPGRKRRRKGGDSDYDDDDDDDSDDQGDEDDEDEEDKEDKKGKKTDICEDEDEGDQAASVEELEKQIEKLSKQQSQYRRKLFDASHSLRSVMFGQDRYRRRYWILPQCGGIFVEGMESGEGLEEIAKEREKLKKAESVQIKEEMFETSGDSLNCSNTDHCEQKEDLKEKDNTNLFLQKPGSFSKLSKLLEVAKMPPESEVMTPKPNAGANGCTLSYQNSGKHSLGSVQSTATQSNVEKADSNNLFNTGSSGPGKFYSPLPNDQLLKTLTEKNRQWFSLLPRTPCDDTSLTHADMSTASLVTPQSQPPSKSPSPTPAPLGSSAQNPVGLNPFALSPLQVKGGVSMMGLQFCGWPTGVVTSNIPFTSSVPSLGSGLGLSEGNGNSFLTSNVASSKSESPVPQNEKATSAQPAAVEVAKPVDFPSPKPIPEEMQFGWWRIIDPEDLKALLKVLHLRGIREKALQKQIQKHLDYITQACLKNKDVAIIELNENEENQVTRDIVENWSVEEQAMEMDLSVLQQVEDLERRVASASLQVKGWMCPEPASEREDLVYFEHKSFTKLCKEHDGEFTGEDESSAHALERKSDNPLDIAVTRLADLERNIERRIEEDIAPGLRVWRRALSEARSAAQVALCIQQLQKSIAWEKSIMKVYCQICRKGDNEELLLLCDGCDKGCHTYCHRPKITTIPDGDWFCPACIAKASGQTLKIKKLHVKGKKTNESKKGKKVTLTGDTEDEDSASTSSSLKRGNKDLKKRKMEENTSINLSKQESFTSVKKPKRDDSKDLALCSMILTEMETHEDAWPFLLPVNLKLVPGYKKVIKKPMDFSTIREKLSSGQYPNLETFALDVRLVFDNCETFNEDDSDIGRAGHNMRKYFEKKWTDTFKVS
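AlphaScreen luminescence quantifies BAZ2B engagement of H3K14Ac peptide; the protein and biotinylated peptide are both at 50 nM final, buffer PBS pH 7.4 with 0.01% Tween-20, all steps at room temperature.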
Numbers stand for hits; – = inactive; ? = inconclusive; · = no result shown; [ ] = dose if it differs, or a comment. The call rests on the fitted dose curve; in most records, active means well fitted curve in the direction sought with a large enough effect; inconclusive means small, poorly fitted or top-dose-only effect, or another doubt; inactive means no such curve, though single readings can be large; an effect the other way counts as inactive or inconclusive.

SMILES | JMJD2A Tudor inh | HP1b binding inh | G9a block | Sfp inh | BAZ2B inh
CC1Cc2ccccc2N1C(=O)c1ccc(N2CCCC2)c([N+](=O)[O-])c1 (configuration not stated) | 45µM | – | ? | – | 25µM
CCc1ccc(S(=O)(=O)c2cn(CC(=O)Nc3ccc(C)cc3)c3ccccc3c2=O)cc1 | – | – | – | · | –
CC1CCC/C(=C\Nc2ccc(O)cc2)C1=O (configuration not stated) | 79.4µM | – | ? | 44.7µM | ·
C#CCOCCOCCOCCNc1nc(N2CCN(C(=O)C([C@@H](C)O)n3cc([C@@H](N)CCCCN)nn3)CC2)nc(N2CCN(C(=O)[C@H](CCCCN)n3cc([C@@H](N)[C@H](C)CC)nn3)CC2)n1 (some centres not stated) | ? | – | · | · | ·
CC(C)CCN1C(=O)N(c2ccccc2)C(=O)C1CC(=O)Nc1ccc(Cl)cc1 (configuration not stated) | – | – | – | · | –
CCc1ccc(CNC(=O)c2ccc3c(c2)c(C)c(C)n3Cc2ccccc2)cc1 | ? | – | – | · | ?
COCc1nnc(NC(=O)c2cc(OC)c(OC)cc2[N+](=O)[O-])s1 | – | ? | – | – | –
Cc1nc2cc(NC(=O)C3COc4ccccc4O3)ccc2s1 (configuration not stated) | – | – | 50µM | – | –
Cc1ccc2c(=O)cc(C(=O)Nc3c(C)n(C)n(-c4ccccc4)c3=O)oc2c1 | – | – | ? | · | –
Cn1c(-c2ccccc2)cnc1NCc1cc(Cl)ccc1O | 35.5µM | ? | · | – | 56.2µM
Clc1cccc(Cl)c1C1Nc2cccc3cccc(c23)N1 | 44.7µM | ? | 15.8µM | ? | 25.1µM
CCOC(=O)c1ccc(NC(=O)c2c(NCc3cc(OC)c(OC)cc3OC)sc3c2CCCC3)cc1 | 25.1µM | ? | 7.08µM | · | 25.1µM
CC(C)(C)C1CCC(OC(=O)C[N+]2(C)CCCCC2)CC1 (configuration not stated) | – | – | – | – | –
COCCn1c(=S)[nH]c2ccccc21 | – | – | 39.8µM | – | –
Cc1ccc(CNC(=O)c2ccc(CNS(=O)(=O)c3ccc4c(c3)C(C)(C)C(=O)N4C)cc2)o1 | – | – | 44.7µM | 50.1µM | –
O=C(Nc1ccccc1)c1cc2n(n1)C(C(F)(F)F)CC(C1CC1)N2 (configuration not stated) | – | – | – | – | –
O=[N+]([O-])c1cc(C(F)(F)F)cc([N+](=O)[O-])c1NCc1cccnc1 | – | – | 50µM | – | –
O=c1cnc2cnc(N3CCOCC3)nc2n1Cc1ccc(F)cc1 | · | · | –[12.7 µM] | – | ·
Nc1nc(-c2cccs2)cs1 | – | – | 79µM | – | –
COc1ccc(/C(C)=N/Nc2nc(C)cc(-c3ccccc3)n2)cc1 | – | – | · | · | ·
COc1cccc(NC(=O)C(=O)NCC(c2ccc3c(c2)OCO3)N2CCOCC2)c1 (configuration not stated) | – | – | – | · | –
COc1cccc(CN(C)CC(=O)NC(=O)NCc2ccco2)c1 | 89µM | 50µM | –[12.7 µM] | – | 50µM
CC1CCCN(C(=S)SCC(=O)c2cc(Br)cc(Br)c2O)C1 (configuration not stated) | – | – | ? | ? | ?
O=C(O)/C=C/C(=O)Nc1ccc(Cl)cc1C(=O)c1ccccc1 | – | – | 32µM | 79µM | –
Cc1ccc(C)c(NC(=O)c2cnc(N3CCCC3)nc2C)c1 | – | – | –[12.7 µM] | · | –
SMILES | JMJD2A Tudor inh | HP1b binding inh | G9a block | Sfp inh | BAZ2B inh
O=C(O)c1cc(NC(=O)c2cccc(N3C(=O)c4ccccc4C3=O)c2)cc(C(=O)O)c1 | – | – | · | – | –
CC(C)c1ccccc1OCC(=O)Nc1cc(S(=O)(=O)N2CCOCC2)ccc1N1CCCC1 | ? | – | 28µM | · | –
CCOC(=O)CN1C(=O)S/C(=C/c2ccc(OC)c([N+](=O)[O-])c2)C1=O | – | – | – | – | –
COCC(=O)N1CCC[C@@]2(CCN(C(=O)Nc3cccc(C#N)c3)C2)C1 | · | · | –[12.7 µM] | – | ·
COCCN=c1scc(-c2cc(OC)ccc2OC)n1/N=C/c1c[nH]c2ccccc12 | 40µM | ? | 10µM | – | 11µM
COc1ccc(-c2cc(C(F)(F)F)n3nc(C(=O)Nc4cccc(Cl)c4Cl)cc3n2)cc1OC | – | – | ? | · | –
COc1ccc(CN(Cc2ccc(C(=O)O)cc2)C(=S)Nc2cc(C)cc(C)c2)cc1OC | – | – | – | – | –
Cc1nn(CC(=O)OC(C)C(=O)Nc2ccccc2[N+](=O)[O-])c(C)c1[N+](=O)[O-] (configuration not stated) | – | – | 79µM | – | –
COc1ccc(OC2C(O)COC2/C=C/C#Cc2ccccc2)cc1 (configuration not stated) | · | · | · | – | ·
CSc1ncc(CN2CCc3c([nH]c4ccccc34)C2c2cccc(O)c2)cn1 (configuration not stated) | ? | – | · | – | 40µM
CCN(CC)C(=O)C1c2ccccc2Oc2ccccc21 | – | – | – | – | –
Cc1ccc(CNC(=O)c2nc(-c3ccc(Cl)cc3)n3c2CCCCC3)cc1 | 22µM | ? | 8.9µM | · | 10µM
CCCCN1C(=O)/C(=C/C=C2\SCCN2C)SC1=S | 35µM | 28µM | 13µM | – | 10µM
Cc1ccc(-n2nnnc2SCC(=O)N2CCc3ccccc3C2)cc1 | – | – | ? | – | –
CN(C)CCCn1c(=S)[nH]c2ccccc2c1=O | – | – | 50µM | ? | –
NCCN1CCN(S(=O)(=O)c2ccc([N+](=O)[O-])cc2)C=C1c1ccc(Cl)cc1 | ? | – | –[0.501 µM] | · | 56µM
COc1ccc(NS(=O)(=O)c2cc(OC)ccc2NC(=O)c2cc(C)oc2C)cc1 | ? | – | 79µM | – | –
